{"source": "PubChem BioAssay (NCI)", "note": "This is part of a sample that, as a whole, favours compounds with a hit. Of some 83,000 tested, about 20% had one in any assay.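 Compound tested at a single concentration for 48 hours in 96-well plates; a percent growth value below 10 was scored as active.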 The source made the active and inactive calls.", "data": [{"system": "HL-60(TB) leukemia", "experiment": "NCI-60 one-dose screen, 48 h (100 = growth as untreated, 0 = no growth, -100 = all killed)", "conditions": "10 µM unless noted", "values": [{"smiles": "C=C(C)[C@@H]1CC[C@]2(C(=O)N3CCN(C)CC3)CC[C@]3(C)[C@H](CC[C@@H]4[C@@]5(C)C/C(=C/c6ccc(C(F)(F)F)cc6)C(=O)C(C)(C)[C@@H]5CC[C@]43C)[C@@H]12", "growth": "94.1% (inactive)"}, {"smiles": "CCN1C(=O)N(CC)C2C1NN=c1s/c(=C\\c3cccc(F)c3)c(=O)n12", "note": "(stereo unspecified)", "growth": "-16.9% (active)"}, {"smiles": "COc1ccc2[nH]c(O)c(/C=c3/ccc4c(c3)N=C(c3ccc(C(F)(F)F)cc3)N=4)c2c1", "growth": "94.4% (inactive)"}, {"smiles": "CCN1CCN(c2ccc(Nc3ncnc4c3nnn4CCc3cc(OC)cc(OC)c3)cc2)CC1", "growth": "87.8% (inactive)"}, {"smiles": "CN(C)c1ccc(/C=C(\\C#N)c2nc3ccccc3s2)cc1", "growth": "93.3% (inactive)"}, {"smiles": "CC[C@]12C=CCN3CC[C@@]4(c5ccc(OC)cc5N(C)[C@H]4[C@@](O)(C(=O)OC)[C@@H]1OC(=O)CCC[P+](c1ccccc1)(c1ccccc1)c1ccccc1)[C@@H]32", "growth": "-53.1% (active)"}, {"smiles": "O=C(CSc1nc(-c2ccc(Cl)cc2)cn1-c1ccc(Cl)cc1)c1ccc(Br)cc1", "growth": "97.1% (inactive)"}, {"smiles": "CN1CCN(Cc2ccc(NC(=O)c3cncc(C#Cc4ncc5cnccn45)c3)cc2C(F)(F)F)CC1", "growth": "24.8% (inactive)"}, {"smiles": "COc1ccc(-c2nn(-c3ccc(NC(=O)c4ccc(Cl)c(C(F)(F)F)c4)cc3)cc2-c2ccncc2)cc1Cl", "growth": "2.89% (active)"}, {"smiles": "O=c1c(-c2nc3ccccc3[nH]2)cc2ccccc2n1Cc1cn(Cc2ccc(N3CCOCC3)cc2)nn1", "growth": "104% (inactive)"}, {"smiles": "CCN(CCNc1ccc(C)c2sc3cc(Cl)ccc3c(=O)c12)CC(C)O", "note": "(stereo unspecified)", "growth": "9.78% (active)"}]}]}
